PAFAH2 inh = PAFAH2 enzyme inhibitors, primary screen, biochemical, fluorescence polarization, human; recombinant PAFAH2, FP-rhodamine activity probe; 0.99% of 340,000 active; AID 492956, 2010; inhibition, % at 3.39 µM;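 active = inhibition above the mean over all tested compounds plus 3 SD, cut at about 30% in these data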;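 note: inhibitors block probe labeling of enzyme so polarization drops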
ATG4B inh = ATG4B protease inhibitors, primary screen, biochemical, fluorescence, uHTS; 0.51% of 340,000 active; Cysteine protease ATG4B (Homo sapiens), Q9Y4P1; inhibition, % at 8.33 µM; AID 504462, 2011; ATG4B cleavage of LC3-PLA2, NBD-HPC fluorescence, 1 h; in the data active = inhibition above about 40%
pPAFAH FP inh = pPAFAH enzyme inhibitors, primary screen, biochemical, fluorescence polarization, human; Platelet-activating factor acetylhydrolase (Homo sapiens), Q13093; recombinant pPAFAH, FP-rhodamine probe fluorescence polarization; inhibition, % at 3.39 µM; 1.5% of 330,000 active;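 active = inhibition above the mean inhibition across the screen plus 3 SD, cut at about 25% in these data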;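 note: inhibitors block binding of the rhodamine activity-based probe so polarization drops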
Target sequence (Q13093 whole entry, looked up): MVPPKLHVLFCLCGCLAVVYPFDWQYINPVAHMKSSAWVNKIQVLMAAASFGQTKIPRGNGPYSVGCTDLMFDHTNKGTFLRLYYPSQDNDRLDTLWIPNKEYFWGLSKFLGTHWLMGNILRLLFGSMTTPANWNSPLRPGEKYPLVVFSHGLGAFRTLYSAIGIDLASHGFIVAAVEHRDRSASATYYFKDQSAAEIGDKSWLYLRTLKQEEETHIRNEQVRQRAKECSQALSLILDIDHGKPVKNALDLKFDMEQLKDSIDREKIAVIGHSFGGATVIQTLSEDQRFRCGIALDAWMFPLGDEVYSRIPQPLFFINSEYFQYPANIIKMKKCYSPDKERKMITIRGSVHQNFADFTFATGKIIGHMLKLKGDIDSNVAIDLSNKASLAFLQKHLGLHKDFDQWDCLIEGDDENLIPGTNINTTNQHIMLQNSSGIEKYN
PAFAH1B3 FP inh = PAFAH1B3 enzyme inhibitors, primary screen, biochemical, fluorescence polarization, human | recombinant PAFAH1B3, FP-rhodamine probe | inhibition, % at 3.39 µM | 0.28% of 340,000 active | AID 492972, 2010;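 active = inhibition above the screen-wide average of all tested compounds plus 3 SD, cut at about 25% in these data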
PAFAH1B2 FP inh = PAFAH1B2 enzyme inhibitors, primary screen, biochemical, fluorescence polarization, human. recombinant PAFAH1B2, FP-rhodamine activity probe. inhibition, % at 3.39 µM. 1.2% of 340,000 active;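 active = inhibition above the mean of all tested compounds plus 3 SD, cut at about 24% in these data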
Target sequence (P68402 whole entry, looked up): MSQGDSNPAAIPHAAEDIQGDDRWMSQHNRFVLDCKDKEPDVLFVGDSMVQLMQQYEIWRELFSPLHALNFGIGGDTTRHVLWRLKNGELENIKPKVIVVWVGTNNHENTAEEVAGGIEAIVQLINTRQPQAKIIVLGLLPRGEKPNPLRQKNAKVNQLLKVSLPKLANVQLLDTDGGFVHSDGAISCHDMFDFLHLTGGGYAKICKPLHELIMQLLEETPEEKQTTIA
DAGLB inh = DAGLB lipase inhibitors, primary screen, biochemical, fluorescence, HTS. HEK293T DAGLB membrane lysate, EnzChek fluorogenic substrate. inhibition, % at 5.17 µM. 0.059% of 340,000 active; in the data active = inhibition above about 34%
PAFAH2 FP conf = PAFAH2 enzyme inhibitors, confirmation, biochemical, fluorescence polarization, human. 65% of 2,300 active. inhibition, % at 3.39 µM. shares compounds with PAFAH2 inh. recombinant PAFAH2, FP-rhodamine activity probe. AID 493030, 2011;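 active = mean inhibition over three repeats above a set limit taken from the earlier primary screen, cut at about 30% in these data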;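 note: inhibitor blocks binding of rhodamine activity probe so polarization falls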
Large screens that a line does not name were inactive (follow-up assays come after a bar, where shown). Rows were chosen to be rich in hits. Some 3% of all compounds tested hit in one or more screens of this group.

O=C(COC(=O)/C=C/c1cccc(Cl)c1)NCCc1ccc(Cl)cc1Cl	PAFAH2 inh 42.5 | PAFAH2 FP conf 44.5
CCOc1ccc(C2Nc3cccc4cccc(c34)N2)cc1OC	none
O=C(COC(=O)CC1CCCC1)Nc1ccc(Br)cc1F	PAFAH2 inh 46.6 | PAFAH2 FP conf 41.3
O=C(COC(=O)CCCN1C(=O)c2cccc3cccc(c23)C1=O)Nc1ccc(Cl)cc1	PAFAH2 inh 47.7 | PAFAH2 FP conf inactive
CCOC(=O)c1ccccc1NC(=O)COC(=O)C(CC)Oc1ccccc1 (stereo not drawn)	none (no result: PAFAH2 inh, ATG4B inh, pPAFAH FP inh, PAFAH1B3 FP inh, PAFAH1B2 FP inh)
CCC(=O)N(Cc1cc2ccccc2[nH]c1=O)c1ccccc1OC	none
O=C(CN1CCN(C(=O)c2ccco2)CC1)Nc1cccc([N+](=O)[O-])c1	none
O=C(COC(=O)Cn1ccc(=O)[nH]c1=O)Nc1ccc(F)cc1	none
O=C(c1cccc(Cl)c1)C1CCCN(S(=O)(=O)c2ccccc2)C1 (stereo not drawn)	none
COC(=O)c1ccc(CNC(=O)COC(=O)C2CCC(C(C)(C)C)CC2)cc1 (stereo not drawn)	none
CCCNC(=O)COC(=O)/C=C/c1ccc(C)o1	PAFAH2 inh 40.4 | PAFAH2 FP conf 37.3
CCOC(=O)c1c(CC(C)C)csc1/N=C/C1C(=O)CCCC1=O	PAFAH2 inh 33.4 | PAFAH2 FP conf inactive
COc1ccc(/C=C/C(=O)c2ccc(OC)cc2OC)c(OC)c1	none
O=C(COC(=O)c1ccco1)Nc1cc(S(=O)(=O)N2CCOCC2)ccc1Cl	PAFAH2 inh 57.7 | PAFAH2 FP conf 34.8
O=C(COC(=O)c1cccc(S(=O)(=O)N2CCc3ccccc32)c1)NCc1ccco1	PAFAH2 inh 33.0 | PAFAH2 FP conf inactive
O=C(COC(=O)/C=C/c1ccco1)NCc1ccccc1Cl	PAFAH2 inh 75.4 | PAFAH2 FP conf 62.8
Cc1ccccc1CSCCNC(=O)CCSc1ccccc1	none
NC(=O)C1CC(=O)N(c2ccc(OCC(=O)N3CCCC3)cc2)C1 (stereo not drawn)	PAFAH2 inh 57.5 (no result: pPAFAH FP inh) | PAFAH2 FP conf 47.6
Cc1ccc(C(=O)OCC(=O)Nc2cc(S(C)(=O)=O)ccc2Cl)cc1S(=O)(=O)N1CCCCC1	PAFAH2 inh 64 | PAFAH2 FP conf 54
O=C(Cc1cccc(NC(=O)C2CCN(C(=O)CCc3ccccc3)CC2)c1)Nc1cccc(C(=O)N2CCCC2)c1	none
COC(=O)CNC(=O)COC(=O)c1ccc(OC)c([N+](=O)[O-])c1	none
O=C1NC(c2ccc(Cl)cc2)Oc2ccccc21 (stereo not drawn)	none
CCOC(=O)c1c(CC(C)C)csc1NC(=O)c1ccccc1C(=O)O	none
Cc1cccc(NC(=O)COC(=O)c2ccc3nc(C)c(C)nc3c2)c1	PAFAH2 inh 71.4 | PAFAH2 FP conf 49.5
C[C@@H]1Cn2cnc(C(=O)NCC(=O)OC(C)(C)C)c2C(=O)N1	none (no result: PAFAH2 inh, ATG4B inh, pPAFAH FP inh, PAFAH1B3 FP inh, PAFAH1B2 FP inh)
COc1ccc(S(=O)(=O)N2CCOCC2)cc1NC(=O)CN(C)Cc1c(F)cccc1Cl	none
N/C(Cc1ccc(Cl)cc1)=N\OC(=O)C1CCCCC1	PAFAH2 inh 40.5 | PAFAH2 FP conf 41.7
Cc1c(C#N)c(O)[nH]c(=O)c1N=Nc1ccc(S(N)(=O)=O)cc1	PAFAH2 inh 46.9 | PAFAH2 FP conf inactive
Cc1ccc(C(=O)OCC(=O)NC2CCCc3ccccc32)o1 (stereo not drawn)	PAFAH2 inh 32.7 | PAFAH2 FP conf inactive
Cc1ccc(Cn2nc(C)c(C(=O)NCC(c3ccc(F)cc3)N3CCOCC3)c2Cl)cc1 (stereo not drawn)	none
O=C1Nc2ccccc2/C1=N\N=C\c1ccc(O)c(O)c1	PAFAH2 inh 45.8 | PAFAH2 FP conf inactive
N#C/C(=C\c1cccs1)C(=O)Nc1ccccn1	none
COc1ccc(OCC(=O)NNC(=O)Cn2c(=O)cnc3ccccc32)cc1	none (no result: pPAFAH FP inh)
CCN1C(=O)c2ccc(-c3nc4ccccc4c(=O)o3)cc2C1=O	PAFAH2 inh 34.9 | PAFAH2 FP conf 62.8
NS(=O)(=O)c1cccc(NC(=O)c2ccccc2NS(=O)(=O)c2ccc(F)cc2)c1	PAFAH2 inh 41.5 | PAFAH2 FP conf 46.7
Cc1cccc(C(=O)O/N=C(\N)Cc2cccc3ccccc23)c1	PAFAH2 inh 75.3, ATG4B inh 46.2 | PAFAH2 FP conf 73.7
O=[N+]([O-])c1ccccc1/C=C/C=N/Nc1ccc(S(=O)(=O)Nc2ccc(Cl)cc2)cc1[N+](=O)[O-]	none
Cc1oc(-c2ccccc2F)nc1CS(=O)(=O)CC(=O)NCc1ccco1	none
COc1cc(NC(=O)COC(=O)C2CC2)c(C)cc1[N+](=O)[O-]	PAFAH2 inh 46 | PAFAH2 FP conf inactive
O=C(CNc1ccc(Cl)c(C(F)(F)F)c1)N1CCN(S(=O)(=O)c2ccccc2)CC1	PAFAH2 inh 44.9 (no result: pPAFAH FP inh) | PAFAH2 FP conf inactive
Nc1nnc(CC(=O)N/N=C\c2ccc(-c3cccc(Cl)c3)o2)s1	PAFAH2 inh 48.4 | PAFAH2 FP conf inactive
Cc1nn(Cc2ccccc2)c(Cl)c1/C=C/C(=O)OCC(=O)NC(C)C(C)C (stereo not drawn)	PAFAH2 inh 67.3 | PAFAH2 FP conf 64.1
NC(=O)c1ccc(SCC(=O)OCC(=O)NC2CCCCCCC2)c([N+](=O)[O-])c1	none
O=C(O/N=C/C1=C(Cl)c2ccccc2CC1)c1ccc(F)cc1	PAFAH2 inh 34.5 | PAFAH2 FP conf 39.8
N/C(Cc1ccc([N+](=O)[O-])cc1)=N\OC(=O)c1ccc2ccccc2c1	PAFAH2 inh 61.9 | PAFAH2 FP conf 53.7
COc1cccc(/C=C/C(=O)OCC(=O)Nc2cc(S(=O)(=O)N3CCOCC3)ccc2C)c1	PAFAH2 inh 55 | PAFAH2 FP conf 42
Nc1cc(C(=O)OCC(=O)NCCC2=CCCCC2)ccc1Cl	PAFAH2 inh 52 | PAFAH2 FP conf 38
CN(C)S(=O)(=O)c1cccc(NC(=S)N/N=C/c2cc(Br)ccc2O)c1	PAFAH2 inh 34 | PAFAH2 FP conf inactive
O=C(CN1CCN(C(=O)C2CCCO2)CC1)Nc1cc(C(F)(F)F)ccc1Cl (stereo not drawn)	none
CC1(c2nnc(Cc3ccccc3)o2)CC(c2cccnc2)=NO1 (stereo not drawn)	none
COc1ccccc1/C=C/C(=O)OC(C)CN1CCCCC1 (stereo not drawn)	none
COc1ccc(N2CCN(S(=O)(=O)CCNC(=O)C3CC(=O)N(c4ccccc4)C3)CC2)cc1 (stereo not drawn)	none
O=C(COC(=O)/C=C/c1ccco1)NC1CCCCC1	PAFAH2 inh 77.1 | PAFAH2 FP conf 81.7
CCOC(=O)[C@@H]1[C@H]2COc3ccc(Br)cc3[C@@H]2N2C(=O)N(c3ccc(F)cc3)C(=O)[C@]12C	none
O=C(NCCCN1CCOCC1)c1ccccc1N1C(=O)[C@@H]2Cc3c([nH]c4ccccc34)C(c3cccc(Cl)c3)N2C1=O (stereo partly drawn)	none
